Experiments:
Type in all cases: functional
[1] = tested on: Plasmodium falciparum; experiment: GSK_TCMDC: Inhibition of Plasmodium falciparum 3D7 in whole red blood cells, using parasite LDH activity as an index of growth. Test compounds present at 2uM
[2] = tested on: Plasmodium falciparum; experiment: GSK_TCMDC: Inhibition of Plasmodium falciparum Dd2 in whole red blood cells, using parasite LDH activity as an index of growth. Test compounds present at 2uM
[3] = tested on: HepG2; experiment: GSK_TCMDC: Percent inhibition of human HepG2 cell line. Test compounds present at 10uM.

SMILES | Inhibition [1] [%] | Inhibition [2] [%] | Inhibition [3] [%]
Cc1cccc(-c2cccc3c(NC(=O)N4CCc5cc6nccc(N7CCN8CCC[C@H]8C7)c6cc54)cccc23)n1.Cl | 94 | 68 | 14
CCC(C)CN1CCN(c2cc(NC(=O)c3cccs3)ccn2)C(C)C1.O=C(O)C(F)(F)F (stereo not given) | 88 | 72 | 5
CCCCCCCN(CCCCCCC)CCCC(=O)Nc1ccnc2ccc(OC)cc12.O=C(O)C(=O)O | 100 | 98 | 43
CN(c1ccc(NC(=O)c2cccc(F)c2)cc1)C1CCCN(Cc2cccc(O)c2)C1.O=C(O)C(F)(F)F (stereo not given) | 85 | 2 | 13
CCCCOc1c(CCNCCCCNCCc2cc(F)c3ccccc3c2OCCCC)cc(F)c2ccccc12.CS(=O)(=O)O | 96 | 78 | 97
